PubChem BioAssay AID624111 (Johns Hopkins Ion Channel Center, 2012)
The whole screen tested about 4,000 compounds, of which about 60 (2%) were called active.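 The calls were made as follows: active = duplicate-averaged calcium fluorescence ratio at least three times the standard deviation of buffer wells, a nonspecific response in parental cells; inactive = the rest.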 Only a selection was taken, and actives are over-represented in it overall.

Assay: nonspecific calcium signal in parental HEK293, confirmation, counter-screen for MrgX1 antagonist project, parental HEK293 cells, Fluo-4 calcium flux (AID 624111)
Details: parental HEK293, Fluo-4 calcium fluorescence, FDSS; at 10 µM

Compound | fluorescence ratio F(max-min)/F0
CCOc1cc(-c2conc2N)cc(OCC)c1OCC | inactive
Cc1cc2ncn(CCCCOc3ccccc3)c2cc1C | inactive
Cc1ccc2c(c1)c1ncnc(N3CCc4ccccc4C3)c1n2C | inactive
COc1ccc(Nc2nc(-c3cccnc3)nc3ccccc23)cn1 | inactive
Cc1ccc2nc(-c3ccc(NC(=O)CN(C)S(=O)(=O)c4ccccc4)cc3)sc2c1 | inactive
Cc1ccc(-n2cnc3ncnc(-c4ccccc4)c32)cc1 | inactive
CN(c1cccc(NC(=O)Nc2ccc(Cl)cc2)c1)S(C)(=O)=O | inactive
O=C(CC(O)(C(F)(F)F)C(F)(F)F)Nc1ccc(Cl)c(Cl)c1 | inactive
O=C(Nc1ccccc1)c1nnsc1S(=O)(=O)c1ccc(Cl)cc1 | inactive
Cc1nccn1CCC1CCCCN1C(=O)CCc1nnc(-c2ccsc2)o1 (stereo not drawn) | inactive
OCc1ccc(OCCCOc2cccc3cccnc23)cc1 | inactive
O=C(CN1CCN(c2ccc(Cl)cc2)CC1)N1CCCC1 | inactive
Cc1onc(-c2ccccc2)c1C(=O)NNC(=S)NC(=O)c1ccc(F)cc1 | inactive
CC(=O)N1c2ccc(S(=O)(=O)N3CCCC(C(=O)Nc4cccc(Cl)c4)C3)cc2CC1C (stereo not drawn) | inactive
Fc1cccc(Cl)c1COc1ccc(-c2nnco2)cc1 | inactive
CC(C)(C)Nc1c(-c2cccs2)nc2ccccn12 | inactive
CC1(C)CC2CC(C)(CN2c2ncnc3ccc(Br)cc23)C1 (stereo not drawn) | inactive
S=C(NCc1ccc(Cl)cc1)NC12CC3CC(CC(C3)C1)C2 | inactive
O=C(Cn1c(-c2cncs2)nc2ccccc21)NC1CCCC1 | inactive
CCOc1ccc(C(=O)NC2CCN(S(=O)(=O)CC)CC2)cc1 | inactive
C(=N\n1cnnc1)/c1cccnc1 | inactive
CCc1cc(=O)oc2cc(C)cc(OCC(=O)N3CCC[C@@H]3C(=O)O)c12 | inactive
CCN(C(=O)CSc1nnc2ccccn12)C1CCS(=O)(=O)C1 (stereo not drawn) | inactive

Compound | fluorescence ratio F(max-min)/F0
Cc1occc1C(=O)Nc1nnc(-c2ccncc2)s1 | inactive
Brc1ccccc1C1Nc2cccc3cccc(c23)N1 | inactive
COc1ccccc1Oc1nc(-c2cccnc2)nc2ccccc12 | inactive
CCC(C)Sc1nc(C)nc2c1c(=O)n(C)c(=O)n2C (stereo not drawn) | inactive
COc1ccc2c(c1)OC(O)(C(F)(F)C(F)F)CC2=O (stereo not drawn) | inactive
O=C(NC1CCCCC1)C1c2ccccc2C(=O)N1Cc1ccco1 (stereo not drawn) | inactive
O=C(Nc1nc2c(F)cc(F)cc2s1)C1COc2ccccc2O1 (stereo not drawn) | inactive
Cc1c(C)c2c(OCC(=O)N[C@@H](C(=O)O)c3ccccc3)cc3c(c2oc1=O)CCC(C)(C)O3 | inactive
CCSc1nsc(NC(=O)Nc2cccc(C(C)=O)c2)n1 | inactive
O=C(c1cccs1)C1C(c2ccc(Br)cc2)NC(=S)NC1(O)C(F)(F)F (stereo not drawn) | inactive
CN(C)CCn1c(=S)[nH]c2ccc(Cl)cc2c1=O | inactive
COc1cc(C(F)(F)F)nc2c(Br)c(C(C)(C)C)nn12 | inactive
FC(F)Oc1ccc(NC(=S)NCc2ccco2)cc1Cl | inactive
CCOc1ccc(C2=CC(c3ccccc3)n3ncnc3N2)cc1 (stereo not drawn) | inactive
CCC(C)c1ccccc1N1CC(C(=O)N2CCN(S(=O)(=O)c3ccc(F)cc3)CC2)CC1=O (stereo not drawn) | inactive
O=c1c2cc(Br)ccc2nc(-c2cccc(Cl)c2)n1O | inactive
COC(=O)c1ccc(COC(=O)C2CCN(S(=O)(=O)c3c(Cl)cccc3Cl)CC2)o1 | inactive
Cc1cc2oc3ccc(NCCC4CCCN4C)cc3c(=O)c2cc1C (stereo not drawn) | inactive
COc1cc2c(cc1O)C(SC)=NC(C)(C)C2 | inactive
COc1ccc(C(=O)NC(=S)NC2CCCCC2)cc1 | inactive
O=C(Nc1ccccc1N1CCOCC1)c1csc2c1CCCC2 | inactive
O=C(COC(=O)C1CCN(S(=O)(=O)c2ccc3c(c2)OCCO3)CC1)Nc1ccccc1OC(F)F | inactive
CN1C(CC(=O)Nc2ccc(Br)cc2)c2ccccc2CC1(C)C (stereo not drawn) | inactive

Compound | fluorescence ratio F(max-min)/F0
COc1ccc(S(=O)(=O)N2CCOCC2)c(C)c1C | inactive
COc1ccc(-n2c(SCC(=O)NCc3ccco3)nnc2-c2c[nH]c3ccccc23)cc1 | inactive
Cc1cc(=O)oc2cc(NC(=O)C3CC(=O)N(Cc4ccccc4)C3)ccc12 (stereo not drawn) | inactive
CCS(=O)(=O)c1ccc2c(c1)N(S(=O)(=O)c1ccccc1)CC(C(=O)O)O2 (stereo not drawn) | inactive
COc1ccc(C(=O)CSc2n[nH]c(N)n2)cc1 | inactive
N=C(N)SCc1cccc2ccccc12 | inactive
Cc1ccc2cc(/C=N/Nc3ccc(C(=O)O)cc3)c(Cl)nc2c1 | inactive
O=C(c1ccc(O)cc1)c1ccc(C(=O)O)c(C(=O)O)c1 | inactive
CC(Oc1ccc(F)cc1)C(=O)Nc1ccccc1C(=O)NC1CC1 (stereo not drawn) | inactive
c1ccc(-c2[nH]ncc2-c2nc3ccccc3[nH]2)cc1 | inactive
Cc1ccc(Nc2nc(-c3ccc(O)cc3O)cs2)nc1 | inactive
Cc1[nH][nH]c(=O)c1C(c1ccc(-c2ccc(Cl)cc2)o1)c1c(C)[nH][nH]c1=O | inactive
CCCc1nc2c(c(=O)c3ccccc3n2C)c(=O)n1C1CCCCCC1 | inactive
CCOC1CCCCC1NS(=O)(=O)c1ccc(Cl)cc1 (stereo not drawn) | inactive
COc1cccc(-c2cnc(OC(C)(C)C)nc2OC(C)(C)C)c1 | inactive
CC(C)NC(=S)Nc1cccc2cnccc12 | inactive
COc1cccc(CCNC(=O)COc2cccc3c2OC(C)(C)C3)c1 | inactive
N#CC1=C(N)Oc2c(sc3ccccc23)C1c1ccco1 (stereo not drawn) | 0.504 (active)
O=C(Nc1ccccc1Cl)N1CCN(c2ccc3nncn3n2)CC1 | inactive
CC1(C(=O)O)CCC(C(=O)Nc2ccc(Cl)c(Cl)c2)C1(C)C (stereo not drawn) | inactive
Cc1c(C(=O)N2CCN(c3ccc(F)cc3)CC2)oc2c1C(=O)CCC2 | inactive
Cc1nn(-c2ccccc2)c2c1C(c1ccc(F)cc1)C(C#N)=C(N)O2 (stereo not drawn) | inactive
CCCCC(=O)NNC(=S)NC(=O)C(c1ccccc1)c1ccccc1 | inactive

Compound | fluorescence ratio F(max-min)/F0
O=c1cc(CSc2ccccn2)nc(N2CCN(c3ccccc3)CC2)[nH]1 | inactive
CC1CCCCN1S(=O)(=O)c1ccc(C(=O)Nc2nnc(-c3cccs3)o2)cc1 (stereo not drawn) | inactive
FC(F)(F)c1cc(-c2cccs2)nc(NCc2ccco2)n1 | inactive
Cc1ccnc(-n2sc3ccccc3c2=O)n1 | inactive
Cc1cc(Nc2cc(N3CCN(C)CC3)nc(Sc3ccc(NC(=O)C4CC4)cc3)n2)n[nH]1 | inactive
COc1ccc(C2SCCN2S(=O)(=O)c2ccccc2)cc1OC (stereo not drawn) | inactive
COC(=O)c1sccc1NS(=O)(=O)c1ccc(F)cc1F | inactive
Cc1ccc2nc(-c3ccc(NC(=O)c4cccnc4)cc3)oc2c1 | inactive
Cc1nn(C(=O)c2ccoc2C)c(N)c1-c1ccccc1 | inactive
CC(C)CC(=O)N/C(N)=N/c1nc2ccccc2s1 | inactive
COc1ccc(C(=O)NC(=S)NNC(=O)CCc2ccccc2)cc1 | inactive
C=CCNC(=O)c1csc(-c2ccccc2)n1 | inactive
CCCCOC(=O)CNc1nnc(SCC(=O)OCC)[nH]c1=O | inactive
CCOC(=O)C1=C(O)/C(=C/c2cc(C)n(-c3ccccc3)c2C)N=C1C | inactive
COc1cccc(CNC(=O)C2CCN(S(=O)(=O)c3cccc4cccnc34)CC2)c1 | inactive
NC(=O)c1c(Nc2nc3c(F)cccc3s2)sc2c1CCCC2 | inactive
COc1ccc(C(=O)NNC(=S)NC(=O)c2ccccc2)cc1 | inactive
COc1ccccc1N(CC(=O)N1CCCCC1)S(=O)(=O)c1ccccc1 | inactive
Cc1ccc(Cc2cnc(N)s2)o1 | inactive
COCc1nnc(NC(=O)c2ccc3c(c2)OCO3)s1 | inactive
COc1ccc(C(=O)Nc2c(N)nc(SCC(=O)N3CCC(C)CC3)[nH]c2=O)cc1OC | inactive
CC(C)CNc1ncnc2c1cnn2Cc1ccc(Cl)cc1 | inactive
O=C(CSc1c2c(nc3ccc(Cl)cc13)CCCC2)NCc1ccco1 | inactive

Compound | fluorescence ratio F(max-min)/F0
COc1ccc(Cc2nc(-c3ccccn3)no2)cc1OC | inactive
CCN(c1cccc(C)c1)S(=O)(=O)c1ccc(-c2coc(C)n2)cc1 | inactive
COCCCNC(=O)C1CCN(c2ccc(N3CCOCC3)nn2)CC1 | inactive
Cc1ccc(-n2[nH]c(C)c(/C=N/N3C(=O)c4cccc5cccc(c45)C3=O)c2=O)cc1 | inactive
Cc1nc(C)c(-c2csc(NCCc3ccccc3)n2)s1 | inactive
O=C1CCCc2c1nc(-c1cccc(Cl)c1)n2O | inactive
COc1cc(CCC(=O)Nc2ccncc2Cl)cc(OC)c1OC | inactive
CCOc1ccc2nc(/N=C/c3nc(-c4ccccc4)oc3O)sc2c1 | 0.438 (active)
CCc1ccc(N(CC(=O)Nc2sc3c(c2C(=O)OC)CCCC3)S(C)(=O)=O)cc1 | inactive
Cc1ccc(NC2(C#N)C(=O)Nc3ccccc32)cc1 (stereo not drawn) | inactive
CCc1cc2c(SCC(=O)Nc3ncc(Cl)c(C)c3Cl)ncnc2s1 | inactive
Cc1cccc(NC(=O)COc2ccccc2C)n1 | inactive
Cc1ccc(OC(=O)c2cc3ccccc3o2)cc1 | inactive
COc1ccc([N+](=O)[O-])cc1NC(=O)COC(=O)/C=C/c1ccco1 | inactive
O=C(COC(=O)c1ccc(NS(=O)(=O)c2cccs2)cc1O)Nc1ccc(F)cc1 | inactive
Clc1ccc(-c2nc3ccccn3c2CN2CCSCC2)cc1 | inactive
COc1ccc(OC)c(Nc2nc3ccccc3n3cnnc23)c1 | inactive
Cc1ccc(N/C(N)=N/c2nc(C(F)(F)F)cc(C(F)(F)F)n2)cc1 | inactive
COC(=O)c1c(NC(=O)CN(c2ccc(C)c(C)c2)S(C)(=O)=O)sc2c1CCCC2 | inactive
CCOC(=O)N1CCN(C(=O)COCc2cc(-c3ccc4c(c3)OCO4)on2)CC1 | inactive
Cc1nc2ccccc2cc1OCc1ccc(F)cc1 | inactive
